Measurements from PubChem BioAssay (NCATS).
Results filed as inconclusive are left out. Unmarked numbers belong to inactive results. Calls of active or inactive are those of the source. The call rests on the fitted dose curve; in most records, active means well fitted activation curve with a large enough effect; inconclusive means small, poorly fitted or top-dose-only effect; inactive means flat fitted curve, though single readings scatter.

assay: Primary redox qHTS assay for identification of artifact compounds. (AID 1845223); details: Amplex Red/HRP redox cycling with DTT, fluorescence; series mostly up to 53.8 µM; redox activity (% of DA3003): at the top concentration;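 on redox activity (% of DA3003): 0% = DMSO and 100% = reference compound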
Outline: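 Redox-cycling detection via DTT (250 uM final) oxidation coupled to Amplex Red (25 uM)/HRP (250 mU/mL) in HBSS. 15 min preincubation plus 30 min after DTT, room temperature. Ex/Em 525/598 nm; 4-parameter Hill fit against DMSO and 10 uM DA3003.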
Potency means the concentration at half of the fitted maximal effect.

SMILES | Potency | redox activity (% of DA3003)
C[C@@H]1O[C@@H](O[C@H]2[C@H](Oc3cc(O)c(C(=O)CCc4ccc(O)cc4)c(O)c3)O[C@H](CO)[C@@H](O)[C@@H]2O)[C@H](O)[C@H](O)[C@H]1O | 10.6 µM (active) | 
COc1c(C)c(OCC(O)C(C)(C)O)cc2c1CNC2=O (centres undefined) |  | 18.6%
CC(=O)NC1CC(=O)C23C(=O)NC(Cc4c[nH]c5ccccc45)C2C(C)=C(C)C(O)C3/C=C/CC(C)/C=C(/C)C(O)C1O (centres undefined) |  | 19.2% [at 25.6 µM]
COC(=O)C1(O)C(OC(C)=O)CCC2C3(CC(c4ccoc4)OC3=O)C(C)=CCC21C(=O)OC (centres undefined) |  | 16.2% [at 25.6 µM]
CN1CCN(C2=Nc3ccccc3Nc3ccc(O)cc32)CC1 |  | -7.03%
CCCC(=O)Nc1cccc(NC(=O)c2ccccc2Br)c1 |  | -2.92%
CC(C)(O)C1CCC2(C)CCCC(C)(O)C2C1 (centres undefined) |  | -1.52%
CC(O)C(=O)/C=C/C=C/C(=O)OC1C=C2COC(=O)C2(O)C2(C)CCCC(C)(C)C12 (centres undefined) |  | 3.92% [at 25.6 µM]
O=C(/C=C/c1ccc(O)cc1)O[C@H]1[C@H](OC2CCCCC2O)O[C@H](CO)[C@@H](O)[C@@H]1O (some centres undefined) |  | -2.42% [at 25.6 µM]
COC(=O)C(CC1(OC(=O)C(C)C)c2ccccc2N2C(=O)C(C)(C)N(O)C21)n1cnc2ccccc2c1=O (centres undefined) |  | -0.197% [at 25.6 µM]
CC[C@H](C)[C@H](NC(=O)[C@H](Cc1ccc(O)cc1)NC(=O)[C@@H](N)C(C)C)C(=O)N[C@@H](Cc1cnc[nH]1)C(=O)N1CCC[C@H]1C(=O)N[C@@H](Cc1ccccc1)C(=O)O |  | -2.99% [at 6.41 µM]
CC(O)CCc1ccc(O[C@@H]2O[C@H](CO)[C@@H](O)[C@H](O)[C@H]2O)cc1 (some centres undefined) |  | -1.01%
CC1(C(=O)O)CCCC2(C)C3CC4C5CC3(CCC12)CC45C (centres undefined) |  | 15.6%
O=C(O)C1(c2ccc(-c3ccc(Cl)c(Cl)c3)c(F)c2)CC1 |  | 9.94%
C=C1C[C@@]2(O)O[C@@]3(C[C@H]2C(C)C)[C@@H](C)CC[C@@H]13 |  | 1.47%
C=C1[C@H]2CCC3[C@]4(C)CCC[C@@](C)(C(=O)O)C4CC[C@]3(C2)[C@H]1OC(C)=O (some centres undefined) |  | -4.63%
C=CC1(C)C=C2CC[C@H]3[C@@](C)(C(=O)O)CCC[C@]3(C)C2CC1 (some centres undefined) |  | 8.23%
Nc1nc(COC(=O)c2ccc([N+](=O)[O-])cc2)nc(Nc2ccccc2)n1 |  | -0.602%
COC(=O)C1=COC(O[C@@H]2O[C@H](CO)[C@@H](O)[C@H](O)[C@H]2O)/C(=C\COC(=O)/C=C/c2ccccc2)C1CC(=O)OCCc1ccc(O)cc1 (some centres undefined) |  | 17.9% [at 25.6 µM]
C=CC(C)(CC/C=C(\C)C(=O)OC[C@H]1O[C@@H](OC(C)(C=C)CC/C=C(\C)C(=O)O[C@H]2[C@H](O)[C@@H](O)[C@H](OC(C)(C=C)CC/C=C(\C)C(=O)O)O[C@@H]2CO)[C@H](O)[C@@H](O)[C@@H]1O)O[C@@H]1O[C@H](CO)[C@@H](O)[C@H](O)[C@H]1O (some centres undefined) |  | 0.215% [at 11.5 µM]

SMILES | Potency | redox activity (% of DA3003)
C=C1CC23CC1CCC2C12OC(=O)C(C)(C(O)CC1O)C2C3C(=O)O (centres undefined) |  | -3.43%
O=C(c1c2ccccc2cc2ccccc12)N1CCC(N2CCC[C@@H](C(=O)N3CCOCC3)C2)CC1 |  | 17.8%
COc1c(C)c(OCC=C(C)C)cc2c1CNC2=O |  | -3.35%
C#CCCCn1cc(-c2cccc3c2N[C@@H](C)CC(=O)N3)cn1 |  | -8.07%
O=C(c1ccc(Cl)c([N+](=O)[O-])c1)N1CCN(c2ccccc2F)CC1 |  | 3.57%
C=C1CC/C=C(/CO)C(=O)C[C@@H]2[C@@H]1C[C@@]2(C)COC(C)=O |  | -5.81%
Cc1ccc2nc(NC(=O)CSc3nc4c(c(=O)n3-c3ccc(F)cc3)SCC4)sc2c1 |  | -7.31%
O=C(O)c1ccnc2cc(-c3nc4ccccc4n3CCN3CCCCC3)sc12 |  | 17.8%
COc1cc(O[C@@H]2O[C@H](CO[C@H]3OC[C@](O)(CO)[C@H]3O)[C@@H](O)[C@H](O)[C@H]2O)cc(OC)c1O |  | -3.59% [at 25.6 µM]
CC(=O)c1ccc(O[C@@H]2OC[C@@H](O)[C@H](O)[C@H]2O[C@]2(CO)O[C@H](CO)[C@@H](O)[C@@H]2O)c(O)c1 |  | -16.6% [at 25.6 µM]
COC(=O)[C@H](Cc1cccc(C(=N)N)c1)[C@@H](C)NC(=O)c1ccc(-c2cc[n+]([O-])cc2)cc1 |  | 3.74%
Cc1c(NC(=O)N2CCOCC2)ccc2c1c1ccccc1n2C(C)C |  | 4.97%
O=C(O)CCc1cccc(O)c1O[C@@H]1O[C@H](CO)[C@@H](O)[C@H](O)[C@H]1O |  | -13.6%
O=C(C[C@@H]1C(C(=O)O)=CO[C@@H](O[C@@H]2O[C@H](CO)[C@@H](O)[C@H](O)[C@H]2O)/C1=C\CO)OCCc1ccc(O)c(O)c1 |  | -1.92% [at 25.6 µM]
CC1CC(=O)[C@]2(O)C(C(=O)OCCc3ccc(O)c(O)c3)=CO[C@@H](O[C@@H]3O[C@H](CO)[C@@H](O)[C@H](O)[C@H]3O)[C@H]12 (some centres undefined) |  | -4.33% [at 25.6 µM]
O=C(O)/C=C/c1ccc(O[C@@H]2O[C@H](CO)[C@@H](O)[C@H](O)[C@H]2O)cc1 |  | -18.1%
N[C@@H](CCNCc1ccc(Cl)cc1)C(=O)N1CCCCC1 |  | -5.38%
C=C1C2(C)CC3C4(C)OC(C5OC56C4=CC(=O)OC6(C)C)C3(C)C13C(=O)OC(C)C3(O)C2=O (centres undefined) |  | -6.34% [at 25.6 µM]
C=C1C(OC(C)=O)CCC2(C)CCC(C(C)(C)O)CC12 (centres undefined) |  | 16.7%
